One test relates to LXRa homodimer (NR concentration 270 nM). As to the kind of experiment: PBM binding z-score (relative to random genomic background probes); higher = stronger binding; sequences stand for … in GC…GCGATTGACAGCGTAGAATGAAGG
The essentials:
(§1)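 For binding z-scores, the reference was random background probes on custom Agilent 4×180K protein-binding microarrays. These arrays were incubated 1 h with ligand-free nuclear receptor dimers in PBS pH 7.4, 2% milk, 0.02% Triton X-100, 1 mM DTT, 0.2 mg/mL BSA and 0.4 mg/ml salmon testes DNA. Fluorescence was scanned after antibody detection of each partner (one per run) and regression-normalized.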
TCTCGGAGGACACGAAGCTCAGAGCTTTCCAGAG: the PBM binding z-score was -0.771.
Consider GCTGCTAGGTCAACTGATGGTCCGCTAAAGCTCG, for which the PBM binding z-score was found to be 0.00165.
CCTAGTTGGTCAAGGTCACACTCGCTATAGGTAC: the PBM binding z-score turned out to be 2.41.
For CTACCAAGGTGAACAAGGTCGCTGATTACTATTC, the PBM binding z-score is -0.405.
The sequence ACATACAGGTGATGAAGGTAACTCAGGCTATCAT returned a PBM binding z-score of 0.233.
The same measure, in the same setting: the value for TAGCCTAGGTCATGGACCAGTATACCACGCGAAC was 0.268; that for TAGCCTAGGTAATGCGGGCCAGTATAGTGTCGGC was -0.66.
With CCTTTCGGGTCACGAGGTTATAGCACGACGAGCG, the PBM binding z-score came to 0.634.
For GATACAGGGTCAGCTAGAAGCCAGAGTATGGAAA, the PBM binding z-score was -0.483.
Consider ATTTCTAGGTAACAAGTTCAGTGAAAGAGAGGAC, for which the PBM binding z-score was 1.04.
On to ACTCGGAGGACAAAGGTCTGAGCTACGCCAGTGA, for which the PBM binding z-score was -0.354.
On to CCTAGCAGGCCAGGGTCAGTCAAGCATTTCGCTT, for which the PBM binding z-score is -0.832.
Regarding CCTACTGGGCCCTTCAGAGGTCATTGATCATATG, the PBM binding z-score was found to be 5.02.
Sequence CCTTACGGGTCACGAGGTTATACCACGACGAGCG had a PBM binding z-score of 0.42.
Sequence CAAACTAGGTCAAGAGGTCAAAGTACGCTTCCCG came in with a PBM binding z-score of 5.74.
In the case of CGAACGAGGGCAAGAGTTGATAGCAAATGCCGAT, the PBM binding z-score is -0.493.
ATCGAAAGGTCGATGTGAGTATAGAGAAAGGGAA: the PBM binding z-score is -0.178.
On to CCTTACGGGTCACCCCAGGTTATAGCATCGGAGT, for which the PBM binding z-score amounted to 1.25.
In turn, ATCTCTAGGTAAAGTTCAGTGACAGATCGATAGA registered a PBM binding z-score of 1.97.
Still for that read-out and setting: as for AGAACGAGTGCACGCTGAGTTGATAGCAGAGTAG, the figure is -0.632; as for CCTCGGAGGACAACAGGAGGGCAGAGCTGCCAGA, -0.39; as for ATATTTAGGTTAGCTGGGGTCATTCAGACTAGGC, 3.69.
In the case of CCGACTGGGGCATAAGGTCACCATAAGCCAGCCC, the PBM binding z-score amounted to 0.732.
Take GCGACTGGGGCAAAGCAGGTTACCATCAGGTTGG: the PBM binding z-score is -0.624.
In the case of CCGACTGGGGCCAAGGTTACCATACTCAGTACGA, the PBM binding z-score is -0.174.
In the case of TCATATAAGTAATACAGGTGAAAGTCGGCATCTA, the PBM binding z-score is 0.589.
In turn, CGAACTAGGTCATTCAGGACAGTGAATACATTGA displayed a PBM binding z-score of 0.67.
The same measure, in the same setting: as for CAAACTAGGTCCCGAAAGGTCAAAGTCGAATGAC, the figure is 5.76; as for TGAATGAGGTTAAAGATTAGGGAACGTGGCGTCG, -0.0169.
Still for that read-out and setting: the value for AGTCAAAGTTCATCTAGGTAATGTAAGATATGCT was 5.38.
For ACTAGGAGGCCAAGTTTGGGTCACTCAAACAAAG, the PBM binding z-score is -0.0463.
Take CCGACTGGGCCATAAGGTTACCATAAGCCAGCCC: the PBM binding z-score was -0.402.
With GCGACTGGGGCATCAGCAGGTTACTATAACTTAA, the PBM binding z-score was -0.448.
In the case of CGAACTAGGTCAAGGACGGTGAATCTCCGCACGC, the PBM binding z-score worked out at 0.122.
For the sequence ATCGAAAGGTCGGAGGTGAGTATACCCACCCGAA, the PBM binding z-score is -0.237.
CCAGACAGGTGAAAGGTAAATCAGTCTGGTACGC: the PBM binding z-score was -0.205.
Turning to AGAATGAGTTTACCAAAGATCAGGGAAACGCTTG, the PBM binding z-score is -0.355.
For GCTATTAGTTGAAAGGGCTACCGAATGATTCTCG, the PBM binding z-score was -0.117.
Same read-out and setting: as for TCTAGCAGGCCAGAGGGTAACTCAAGAGGTACGG, the figure is -0.636; as for CCTAGTTGGTCAGAAGGTCACACACCGGATATGA, 1.87.

The subject of another test is LXRb:RXRa (NR concentration 270 nM, RXRa partner concentration 90 nM). The description is as above. The essentials:
as §1
As for TCTCGGAGGACACGAAGCTCAGAGCTTTCCAGAG, the PBM binding z-score is -0.53.
Regarding GCTGCTAGGTCAACTGATGGTCCGCTAAAGCTCG, the PBM binding z-score was found to be 1.92.
The same measure, in the same setting: the value for CCTAGTTGGTCAAGGTCACACTCGCTATAGGTAC was 3.43.
In turn, CTACCAAGGTGAACAAGGTCGCTGATTACTATTC came in with a PBM binding z-score of 1.37.
For the sequence ACATACAGGTGATGAAGGTAACTCAGGCTATCAT, the PBM binding z-score came out at 0.198.
TAGCCTAGGTCATGGACCAGTATACCACGCGAAC had a PBM binding z-score of 2.46.
The same measure, in the same setting: the value for TAGCCTAGGTAATGCGGGCCAGTATAGTGTCGGC was -1.17; that for CCTTTCGGGTCACGAGGTTATAGCACGACGAGCG was 4.2; that for GATACAGGGTCAGCTAGAAGCCAGAGTATGGAAA was 2.13.
On the same count and under the same terms, the value for ATTTCTAGGTAACAAGTTCAGTGAAAGAGAGGAC was 1.18.
Turning to ACTCGGAGGACAAAGGTCTGAGCTACGCCAGTGA, the PBM binding z-score was -0.796.
The same measure, in the same setting: the value for CCTAGCAGGCCAGGGTCAGTCAAGCATTTCGCTT was 1.08; that for CCTACTGGGCCCTTCAGAGGTCATTGATCATATG was 3.34.
Take CCTTACGGGTCACGAGGTTATACCACGACGAGCG: the PBM binding z-score was found to be 4.37.
The sequence CAAACTAGGTCAAGAGGTCAAAGTACGCTTCCCG had a PBM binding z-score of 5.71.
As for CGAACGAGGGCAAGAGTTGATAGCAAATGCCGAT, the PBM binding z-score was determined as 0.236.
ATCGAAAGGTCGATGTGAGTATAGAGAAAGGGAA yielded a PBM binding z-score of 2.
For the sequence CCTTACGGGTCACCCCAGGTTATAGCATCGGAGT, the PBM binding z-score was 4.43.
Take ATCTCTAGGTAAAGTTCAGTGACAGATCGATAGA: the PBM binding z-score is 1.27.
As to AGAACGAGTGCACGCTGAGTTGATAGCAGAGTAG, the PBM binding z-score was -0.327.
The same measure, in the same setting: the value for CCTCGGAGGACAACAGGAGGGCAGAGCTGCCAGA was -0.91; that for ATATTTAGGTTAGCTGGGGTCATTCAGACTAGGC was 4.89; that for CCGACTGGGGCATAAGGTCACCATAAGCCAGCCC was 2.78.
GCGACTGGGGCAAAGCAGGTTACCATCAGGTTGG came in with a PBM binding z-score of 0.0908.
CCGACTGGGGCCAAGGTTACCATACTCAGTACGA: the PBM binding z-score was 0.728.
The sequence TCATATAAGTAATACAGGTGAAAGTCGGCATCTA showed a PBM binding z-score of 1.15.
CGAACTAGGTCATTCAGGACAGTGAATACATTGA showed a PBM binding z-score of 2.11.
For the sequence CAAACTAGGTCCCGAAAGGTCAAAGTCGAATGAC, the PBM binding z-score came to 5.44.
The sequence TGAATGAGGTTAAAGATTAGGGAACGTGGCGTCG yielded a PBM binding z-score of 1.38.
For AGTCAAAGTTCATCTAGGTAATGTAAGATATGCT, the PBM binding z-score is 4.07.
Still for that read-out and setting: the value for ACTAGGAGGCCAAGTTTGGGTCACTCAAACAAAG was 0.967; that for CCGACTGGGCCATAAGGTTACCATAAGCCAGCCC was 0.636; that for GCGACTGGGGCATCAGCAGGTTACTATAACTTAA was 0.689.
In turn, CGAACTAGGTCAAGGACGGTGAATCTCCGCACGC showed a PBM binding z-score of 1.29.
ATCGAAAGGTCGGAGGTGAGTATACCCACCCGAA: the PBM binding z-score came to 1.67.
In the case of CCAGACAGGTGAAAGGTAAATCAGTCTGGTACGC, the PBM binding z-score amounted to 0.749.
On to AGAATGAGTTTACCAAAGATCAGGGAAACGCTTG, for which the PBM binding z-score was -0.0367.
Still for that read-out and setting: as for GCTATTAGTTGAAAGGGCTACCGAATGATTCTCG, the figure is -0.32.
With TCTAGCAGGCCAGAGGGTAACTCAAGAGGTACGG, the PBM binding z-score is -0.399.
In turn, CCTAGTTGGTCAGAAGGTCACACACCGGATATGA yielded a PBM binding z-score of 3.36.
